About 83,000 compounds went through this panel and 20% of them were active in at least one assay; those are over-represented in the sample as a whole.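 Negative percent growth values reflect cell death: -40 means 40% of the cells present at the start died, and -100 means all died.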 Active and inactive are the calls of the source. How the source made its calls: active means growth percent below 10; inactive means the rest.
System: COLO 205 colon
Assay: NCI-60 one-dose screen, 48 h (100 = growth as untreated, 0 = no growth, -100 = all killed)
Settings: 10 µM

| SMILES | growth |
| --- | --- |
| CNC(=S)Sc1ccc([N+](=O)[O-])cc1[N+](=O)[O-] | -35.1% (active) |
| O=C(CCc1ccccc1)N1CCN(C(=O)CCc2ccccc2)CC1 | 102% (inactive) |
| Cn1cnc([N+](=O)[O-])c1/C=C1\Oc2ccc(Cl)cc2C1=O | 100% (inactive) |
| NC1CCC(Nc2nc(NCc3ccc(-c4ccco4)nc3)c3ncn(C4CCCC4)c3n2)CC1 (stereo not drawn) | -62.7% (active) |
| CCCCCN(CCCCC)C(C)C(O)c1ccc2cc(Cl)c3ccccc3c2c1 (stereo not drawn) | 83.9% (inactive) |
| CC1(C)CNC(=O)N1 | 101% (inactive) |
| O=C(N/N=C/c1ccccc1O)c1ccccc1 | 19.3% (inactive) |
| CCn1nc(-c2ccccn2)c2cccnc2c1=S | 30.9% (inactive) |
| CCN(CC)CCn1c(=N)n(CC(O)c2ccc(Cl)c(Cl)c2)c2ccccc21 (stereo not drawn) | 18.5% (inactive) |
| O=C(O)c1ccc(CNc2ccc(C(=O)CCl)cc2)cc1 | 97.3% (inactive) |
| COc1cc(CSc2nc3ccc(C)cc3c(=O)n2Cc2ccccc2)cc(OC)c1OC | -18.7% (active) |
| COc1cc(C(c2c[nH]c3ccccc23)N2CCCC2)ccc1OCc1ccccc1 (stereo not drawn) | 104% (inactive) |
| [O-]c1c[n+](-c2ccc(Cl)cc2)no1 | 103% (inactive) |
| COc1cc(C(=O)n2nc(N)c3c(C)cc(C)nc32)cc(OC)c1OC | 67.6% (inactive) |
| COC(=O)[C@]12CC[C@@H](C)[C@H](C)[C@@H]1C1=CC[C@@H]3[C@@]4(C)C[C@@H](O)[C@H](O)[C@@](C)(CO)[C@@H]4[C@H](O)C[C@@]3(C)[C@]1(C)CC2 | -87.5% (active) |
| O=C1/C(=C/c2ccc(O)cc2)Oc2ccc(Cl)cc21 | 109% (inactive) |
| COc1ccc(/C=C2\CCC3C(CCCC34OCCO4)C2=O)cc1 (stereo not drawn) | 94.5% (inactive) |

| SMILES | growth |
| --- | --- |
| Cc1ccc2c3c(cccc13)-c1ccccc1C2=O | 93.9% (inactive) |
| COc1ccc(C(=O)/C=C/c2cc(-c3ccc4c(c3)OCO4)n[nH]2)cc1OC | 56.1% (inactive) |
| N=C(N)c1ccc(-c2ccc(-c3ccccc3)s2)cc1F | -78.1% (active) |
| CN(C)c1ccc2c(c1)OC(N)=C(C#N)C2c1ccc2c(c1)CCCN2C (stereo not drawn) | -10.2% (active) |
| CCOC(=O)c1c(C(F)(F)F)n([O-])c2ccc(OC)cc2[n+]1=O | 31.1% (inactive) |
| CNC(=O)c1cc(Oc2ccc(NC(=O)Nc3ccc(Cl)c(OC4CCCCC4)c3)c(F)c2)ccn1 | 33.2% (inactive) |
| COC(=O)[C@]12CC[C@@H](C)[C@H](C)[C@@H]1C1=CC[C@@H]3[C@@]4(C)CC(=O)[C@H](O)[C@@]5(C)COC(=C45)C[C@@]3(C)[C@]1(C)CC2 | -80.6% (active) |
| O=[N+]([O-])c1ccc(-c2nc(Cl)c3c(n2)CCCC3)o1 | 68.5% (inactive) |
| C/C(=N\NC(N)=S)C(C)(C)O | 119% (inactive) |
| FC(F)(F)c1ccc(-c2ncc(-c3ccc(C(F)(F)F)cc3)c(NCc3cc(C(F)(F)F)cc(C(F)(F)F)c3)n2)cc1 | 74.9% (inactive) |
| Oc1[nH]c2ccccc2c1/C=c1/cc2c(c(-c3ccc(C(F)(F)F)cc3)n1)=Nc1ccccc1-2 | 33.9% (inactive) |
| Cc1ccc(C(=O)O)c(N)c1C | 117% (inactive) |
| CC(=O)n1nc(C(=O)OC(C)(C)C)c2cc(F)c(F)cc21 | 103% (inactive) |
| COc1cc(N=C2C(=O)N(Cc3ccccc3)c3ccccc32)cc(OC)c1OC | 114% (inactive) |
| NC(N)=NS(=O)(=O)c1ccc(Nc2ccc3nnc(-c4ccncc4)n3n2)cc1 | 111% (inactive) |
| CC(=O)c1ccc(NCn2nc(-c3ccc(Cl)cc3)oc2=S)cc1 | 107% (inactive) |

Source: PubChem BioAssay (NCI)
